PubChem BioAssay AID1745850 (National Center for Advancing Translational Sciences (NCATS), 2022)
In all, about 2,100 compounds went through this assay and about 260 (12%) were called active. Roughly 58% stayed inconclusive and do not appear here. The call rests on the fitted dose curve; in most records, active means well fitted cell-killing curve with a large enough effect; inconclusive means small, poorly fitted or top-dose-only effect, or effect the other way; inactive means flat fitted curve, though single readings scatter. The list shows a part of the results. Entries that show only a call come without a potency.

Experiment: Viability Counterscreen for Confirmatory qHTS for Inhibitors of ATXN expression; further: nearly all actives have a fitted effect of over 50% in size
Details: HEK-293 ATXN2-luc cells viability, CellTiter-Fluor, 24 h
How it was run: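 Cells with an ATXN2-luciferase reporter were dosed in a dilution series for 24 h at 37 degrees C. Viability was read first with Gly-Phe-AFC at 25 uM final (fluorescence, ex 405/em 540), then SteadyGlo luminescence. Medium-only wells defined 100% inhibition.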
Potency means the concentration at half of the fitted maximal effect.

Question: For `COc1cc2nc(CN(C)Cc3ccc(SC)cc3)[nH]c(=O)c2cc1OC`, which Potency is on record?
Answer: Its Potency is “inactive”.

Question: With `Cc1ccc(SC2=C(N(C)C)C(=O)c3ccccc3C2=O)cc1` as the compound, how does the Potency read?
Answer: The Potency was “inactive”.

Question: Which Potency does the source give for `CCN1C(=O)/C(=C/c2nc3ccccc3c(=O)n2-c2ccccc2)c2ccccc21` here?
Answer: Its Potency is 25.1 µM (active).

Question: For `Cc1ccc(/C=C2/CNC/C(=C/c3ccc(C)cc3)C2=O)cc1`, which Potency is on record?
Answer: The Potency was 11.2 µM (active).

Question: Which Potency does the source give for `CC(C)Nc1nc(-c2ccccn2)nc(-c2ccccc2)c1C#N` here?
Answer: Its Potency is “inactive”.

Question: With `CN1CCN(c2ccc(-c3cc(NC=O)c4ncc(-c5ccc(F)c(Cl)c5)n4c3)cc2)CC1` as the compound, how does the Potency read?
Answer: The Potency was 25.1 µM (active).

Question: With `CN(CC(=O)Nc1ccc(Cl)c(C(F)(F)F)c1)C(=O)c1cccnc1Sc1ccccc1` as the compound, how does the Potency read?
Answer: The Potency was “inactive”.

Question: For `CCCNC(=O)c1ccc2c(=O)c(O)c(-c3cccc(Br)c3)[nH]c2c1`, which Potency is on record?
Answer: The Potency was “inactive”.

Question: Which Potency does the source give for `COc1ccc(C(=O)NCC(=O)N/N=C/c2ccc([N+](=O)[O-])s2)cc1OC` here?
Answer: Its Potency is 22.4 µM (active).

Question: Which Potency does the source give for `Cc1[nH]n(-c2ccccc2)c(=O)c1C=Nc1cccc2cccnc12` here?
Answer: Its Potency is “inactive”.

Question: Which Potency does the source give for `Cc1cccc2sc(NNC(=O)c3ccc(S(=O)(=O)N4CC(C)CC(C)C4)cc3)nc12` (stereo not given) here?
Answer: The Potency was 11.2 µM (active).

Question: With `CC(C)Cn1c(/C=N/Nc2nc3ccccc3[nH]2)nc2ccccc21` as the compound, how does the Potency read?
Answer: Its Potency is 11.2 µM (active).

Question: For `COc1cc(C#Cc2c(-c3cncn3C)n(C)c3ccc(-c4cnc(N5CCOCC5)nc4)cc23)cc(OC)c1`, which Potency is on record?
Answer: Its Potency is “inactive”.

Question: With `CCOc1ccc(/C=N/NC(=O)C(O)c2ccccc2)c(O)c1` (stereo not given) as the compound, how does the Potency read?
Answer: Its Potency is “inactive”.

Question: For `O=C(CN1C(=O)c2ccccc2S1(=O)=O)N1CCc2ccccc21`, which Potency is on record?
Answer: Its Potency is “inactive”.

Question: For `O=C(NN=Cc1ccc(O)cc1O)c1ccccc1NS(=O)(=O)c1cccs1`, which Potency is on record?
Answer: The Potency was “inactive”.

Question: Which Potency does the source give for `CCN(CC)CCNc1ccc(CO)c2sc3ccccc3c(=O)c12` here?
Answer: The Potency was 20 µM (active).

Question: For `COc1ccc(NS(=O)(=O)c2ccc(C(=O)Nc3c(C)n(C)n(-c4ccccc4)c3=O)cc2)cc1`, which Potency is on record?
Answer: Its Potency is “inactive”.

Question: Which Potency does the source give for `Cc1cccn2c(=O)c3cc(C(=O)NCCc4ccccc4)c(=N)n(CCCn4ccnc4)c3nc12` here?
Answer: The Potency was “inactive”.

Question: Which Potency does the source give for `CC1CC(C)CN(CCCNC(=O)c2cc3c(s2)-c2ccccc2OC3)C1` (stereo not given) here?
Answer: Its Potency is “inactive”.

Question: For `Cc1cc(OCC(=O)Nc2ccc(Br)cc2)cc2c1C(=O)CC(C)(C)O2`, which Potency is on record?
Answer: The Potency was “inactive”.

Question: With `CCC(=O)OCCNc1cc(Sc2nc3ccccc3[nH]2)c2nonc2c1[N+](=O)[O-]` as the compound, how does the Potency read?
Answer: The Potency was 3.16 µM (active).

Question: With `N#C/C(=C\c1ccc([N+](=O)[O-])o1)c1nc2ccccc2[nH]1` as the compound, how does the Potency read?
Answer: The Potency was 7.94 µM (active).

Question: For `CC1(C)Cc2c(sc(NC(=O)c3ccc(C(=O)c4ccccc4)cc3)c2C(N)=O)C(C)(C)N1`, which Potency is on record?
Answer: The Potency was 28.2 µM (active).

Question: Which Potency does the source give for `Cn1c(-[n+]2c(-c3ccccc3)cc(-c3ccccc3)cc2-c2ccccc2)nc2c([N+](=O)[O-])cccc21` here?
Answer: The Potency was “inactive”.

Question: Which Potency does the source give for `COc1cc(C(=O)OC(C)C(=O)N2CCc3ccccc3C2)ccc1OCC(=O)N1CCOCC1` (stereo not given) here?
Answer: The Potency was “inactive”.

Question: For `COc1cccc(/C=N/NC(=O)CC(C)O)c1OC/C=C/c1ccccc1` (stereo not given), which Potency is on record?
Answer: The Potency was “inactive”.

Question: For `OCC1(CCOc2ccccc2)CCN(CC2=Cc3cc(Cl)ccc3OC2)CC1`, which Potency is on record?
Answer: Its Potency is “inactive”.

Question: For `CCN1CCN(C(=S)c2ccc(-c3ccccc3)cc2)CC1`, which Potency is on record?
Answer: The Potency was “inactive”.

Question: For `Nc1c(C(=O)NCCN2CCOCC2)c2nc3ccccc3nc2n1CCc1ccccc1F`, which Potency is on record?
Answer: The Potency was “inactive”.

Question: For `Cc1cccc(/C=N/NC(=O)c2c(-c3ccccc3)noc2C)c1O`, which Potency is on record?
Answer: Its Potency is “inactive”.

Question: Which Potency does the source give for `O=C(CN1CCN(C(=O)c2ccc(-c3nc4ccccc4s3)o2)CC1)Nc1ccccc1Cl` here?
Answer: The Potency was 3.55 µM (active).

Question: Which Potency does the source give for `O=C1C(Cl)=C(N2CCC(C(=O)O)CC2)C(=O)c2ccccc21` here?
Answer: Its Potency is “inactive”.

Question: With `Cc1cccn2c(=O)c3cc(C(=O)NCCN4CCOCC4)c(=N)n(Cc4ccc(F)cc4)c3nc12` as the compound, how does the Potency read?
Answer: The Potency was “inactive”.

Question: For `Cc1ccc(S(=O)(=O)c2c(N)n(CC3CCOC3)c3nc4ccccc4nc23)cc1` (stereo not given), which Potency is on record?
Answer: Its Potency is “inactive”.

Question: With `Cc1ccc(NC(=O)CCC(=O)c2cc(C)sc2C)nc1` as the compound, how does the Potency read?
Answer: The Potency was “inactive”.

Question: For `O=C(Nc1cccc(Br)c1)Oc1cccc2cccnc12`, which Potency is on record?
Answer: Its Potency is “inactive”.

Question: For `O=C(CSc1nnc(-c2ccc(Br)cc2)o1)Nc1cccc(C(=O)O)c1`, which Potency is on record?
Answer: The Potency was “inactive”.

Question: For `CCc1nnc(NC(=O)c2ccc(S(=O)(=O)N(C)c3ccccc3)cc2)o1`, which Potency is on record?
Answer: The Potency was “inactive”.

Question: Which Potency does the source give for `O=S(=O)(Nc1cccc2cccnc12)c1ccccc1` here?
Answer: Its Potency is 1.78 µM (active).

Question: With `O=C(Cc1coc2cc3c(cc12)CCC3)OCC(=O)N1CCCC1=O` as the compound, how does the Potency read?
Answer: The Potency was “inactive”.

Question: For `Cn1nnnc1Sc1ncnc2scc(-c3cccc(S(C)(=O)=O)c3)c12`, which Potency is on record?
Answer: Its Potency is 22.4 µM (active).

Question: For `O=C(CNc1cccc(C(F)(F)F)c1)Nc1cccc(S(=O)(=O)N2CCCC2)c1`, which Potency is on record?
Answer: Its Potency is “inactive”.

Question: Which Potency does the source give for `Cc1cc(C)cc(NC(=O)/C(C#N)=C/c2cn(CC(=O)NCc3ccco3)c3ccccc23)c1` here?
Answer: Its Potency is “inactive”.

Question: Which Potency does the source give for `COc1ccc(C2CC(c3cccc(Cl)c3)=NN2c2ccc(S(N)(=O)=O)cc2)cc1` (stereo not given) here?
Answer: Its Potency is “inactive”.

Question: With `O=C(NCCc1csc(-c2cccnc2)n1)c1cccc(Cl)c1` as the compound, how does the Potency read?
Answer: Its Potency is “inactive”.

Question: Which Potency does the source give for `O=C(Nc1ccc[n+](CC(=O)c2cccc3ccccc23)c1)c1ccccc1` here?
Answer: Its Potency is 3.16 µM (active).

Question: For `CC(=O)Oc1ccc(Nc2ccccc2)cc1`, which Potency is on record?
Answer: The Potency was “inactive”.

Question: With `OC1(c2ccc(Br)cc2)CCNCC1` as the compound, how does the Potency read?
Answer: The Potency was “inactive”.

Question: For `O=c1c(Cc2ccccc2)c(O)nc2n1CCS2`, which Potency is on record?
Answer: The Potency was “inactive”.

Question: For `Fc1ccc2[nH]c3c(N4CCSCC4)ncnc3c2c1`, which Potency is on record?
Answer: Its Potency is 25.1 µM (active).

Question: Which Potency does the source give for `Nc1ccn(C2OC(COP(=O)(O)O)C(O)C2O)c(=O)n1` (stereo not given) here?
Answer: The Potency was “inactive”.

Question: Which Potency does the source give for `CC(NC(=O)Nc1cccc([N+](=O)[O-])c1)(C(F)(F)F)C(F)(F)F` here?
Answer: Its Potency is “inactive”.

Question: Which Potency does the source give for `O=C(N/N=C\c1cc(Cl)ccc1O)c1ccc(S(=O)(=O)N2CCCCC2)cc1` here?
Answer: Its Potency is “inactive”.

Question: Which Potency does the source give for `CCCC(=O)Nc1ccc2nc(SCC(=O)N3CCCC3)sc2c1` here?
Answer: Its Potency is “inactive”.

Question: Which Potency does the source give for `COc1ccc(-c2cc(NC=O)c3ncc(-c4cccc(C(=O)NCCN(C)C)c4)n3c2)cc1` here?
Answer: The Potency was “inactive”.

Question: For `N#C/C(=N\Nc1cccc([N+](=O)[O-])c1)C(=O)c1ccc(Br)cc1`, which Potency is on record?
Answer: The Potency was 2.51 µM (active).

Question: Which Potency does the source give for `CC(C)(C)c1ccc(C(=O)N2CCCCCC2=O)cc1` here?
Answer: Its Potency is “inactive”.

Question: With `NC(N)=N/N=C/c1ccc(Cl)c(Cl)c1` as the compound, how does the Potency read?
Answer: Its Potency is 28.2 µM (active).

Question: With `COC(=O)c1sc(NC(=O)c2ccc(OC)cc2OC)nc1C` as the compound, how does the Potency read?
Answer: The Potency was “inactive”.
